# Screening results from PubChem.
# NTR1 ag: activates human neurotensin receptor 1; P30989; NTR1-U2OS beta-arrestin-GFP spot imaging, agonist mode; activation, % at 20 µM; 330,000 tested, 0.17% active;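 active means activation at or above 40% of the spot to cytoplasm intensity ratio, with at least 20 cells analyzed; inconclusive means wells under 20 cells, flagged as cytotoxic or low count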
# MIN6 prolif-1: MIN6 beta-cell proliferation induction; MIN6 cells proliferation, ATPlite luminescence, 48 h; cells starved in 0.2% serum; 100% = growth in 10% serum; proliferation, % at 10 µM; 330,000 tested, 0.29% active; AID 2380;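 active means compounds whose signal lies at least 3.5 SD above the mean of all wells on their plate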
# GRK2 inh: inhibitors of human GRK2 displacing RNA aptamer | 330,000 tested, 0.59% active | bead flow cytometry, FAM-aptamer displacement from GRK2 | P25098 | inhibition of aptamer binding, % at 10 µM;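 active means inhibition of aptamer binding above 40%, roughly 3 SD of noise, on plates passing a quality check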;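 further: median bead fluorescence of bound FAM aptamer so fluorescent compounds give negative values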
# Target sequence (P25098 whole entry, looked up): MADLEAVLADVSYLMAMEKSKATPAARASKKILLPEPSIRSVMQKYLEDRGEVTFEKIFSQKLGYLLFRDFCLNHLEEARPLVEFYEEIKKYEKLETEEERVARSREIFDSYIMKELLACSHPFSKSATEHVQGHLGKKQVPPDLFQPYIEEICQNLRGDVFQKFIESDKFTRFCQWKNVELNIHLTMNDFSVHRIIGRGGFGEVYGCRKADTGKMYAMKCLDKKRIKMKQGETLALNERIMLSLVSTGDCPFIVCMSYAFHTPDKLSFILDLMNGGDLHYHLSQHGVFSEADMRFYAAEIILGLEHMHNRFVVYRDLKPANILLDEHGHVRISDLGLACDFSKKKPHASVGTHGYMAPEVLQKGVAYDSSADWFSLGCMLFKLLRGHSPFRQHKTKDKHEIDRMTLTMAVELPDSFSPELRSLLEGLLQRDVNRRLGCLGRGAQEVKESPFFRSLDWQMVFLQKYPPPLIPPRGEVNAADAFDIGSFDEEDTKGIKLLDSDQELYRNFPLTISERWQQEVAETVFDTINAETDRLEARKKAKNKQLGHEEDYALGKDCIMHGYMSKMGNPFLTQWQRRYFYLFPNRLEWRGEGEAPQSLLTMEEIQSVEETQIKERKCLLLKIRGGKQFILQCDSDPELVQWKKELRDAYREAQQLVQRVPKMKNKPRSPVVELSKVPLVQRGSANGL
# Platelet DG rel: platelet dense granule release activity; human platelet-rich plasma, SFLLRN dense granule ATP release, luminescence; 300,000 tested, 0.22% active; inhibition, %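 (compounds screened at 7.5 µM in platelet-rich plasma)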; AID 1663;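 active means mean replicate score, as percent of positive control, at or above 50; inconclusive means mean below 50 but at least one replicate at or above 50; inactive means mean and every replicate below 50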
# MIN6 prolif-2: confirmation of inducers of beta-cell replication in MIN6 cells | shares compounds with MIN6 prolif-1 | MIN6 beta-cell proliferation, ATPlite luminescence, 48 h; cells kept in 0.2% serum; scaled between 0.2% and 10% serum | proliferation increase, % at 50 µM | 920 tested, under 10 active;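 active means proliferation increase above 40% at any of the four tested concentrations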
# Numbers stand for hits; n = inactive; u = inconclusive; x = no result given. Hits are enriched below; roughly 1.2% of the tested compounds scored in any of these assays.
SMILES,NTR1 ag,MIN6 prolif-1,GRK2 inh,Platelet DG rel,MIN6 prolif-2
CSc1ccccc1NC(=O)CN(Cc1ccccc1)S(C)(=O)=O,n,n,n,n,x
O=C(CN(c1ccc(F)cc1)S(=O)(=O)c1ccc2c(c1)OCCO2)NCc1ccccc1,n,n,n,n,x
O=C1Nc2ccc(S(=O)(=O)N3CCCC3)c3ccc(S(=O)(=O)N4CCCC4)c1c23,n,9.2,n,n,n
CCOC(=O)C1=C(COC(=O)/C=C/c2ccc(OC)cc2OC)NC(=O)NC1C (configuration not stated),n,13.1,n,n,n
CC(C)OP(=O)(c1ccc(N(C)C)cc1)C(O)c1ccc(Br)cc1 (configuration not stated),n,9.0,n,n,n
Cc1nc2cc(-c3ccc(Cl)cc3)nn2c(NCCN(C)C)c1C,n,n,n,n,x
NS(=O)(=O)c1ccc(CCn2c(=S)[nH]c3ccc(F)cc3c2=O)cc1,n,n,n,n,x
CCCNC(=O)CN1C(=O)NC(CC)(c2ccc(F)cc2)C1=O (configuration not stated),n,n,n,n,x
COc1ccc(Oc2nc(-c3ccncc3)nc3ccccc23)cc1,n,n,n,n,x
CC(C)n1cc(CNC(=O)C2CCC(=O)N(Cc3ccccc3F)C2)cn1 (configuration not stated),n,n,n,n,x
COc1ccc(C(=O)C2CCCN(Cc3cnc(N4CCOCC4)s3)C2)c(OC)c1 (configuration not stated),n,n,n,n,x
COc1ccc(C(=O)COC(=O)c2cc(S(=O)(=O)N3CCCCC3)ccc2N2CCOCC2)c(OC)c1,n,11.1,n,n,n
Cc1ccc(NC(=O)CCC(=O)N/N=C/c2coc3ccc(F)cc3c2=O)cc1,n,10.6,n,n,n
Cc1ccc(CNC(=O)CCNC(=O)N2CCn3c2nc2ccccc23)cc1,n,13.5,n,n,n
CCCNC(=O)c1ccccc1NC(=O)Cc1ccc(OC)c(S(=O)(=O)N2CCOCC2)c1,n,n,n,n,x
CCOc1cc(N2CCOCC2)c(OCC)cc1NC(=O)c1cnccn1,n,9.3,n,x,n
Cc1ccc(Cl)cc1NC(=O)Nc1c(C)n(C)n(-c2ccccc2)c1=O,n,n,n,n,x
CCOC(=O)CSc1nc2ccccc2c(=O)n1C1CCCC1,n,5.3,n,n,n
CC1CCCC(C)N1CC(O)COCc1ccccc1 (configuration not stated),n,n,n,n,x
CCCCNc1ccc(S(N)(=O)=O)cc1[N+](=O)[O-],n,6.0,n,n,n
CCNc1cc2n(c(=O)n1)CCc1cc(OC)c(OC)cc1-2,n,n,n,n,x
COc1ccc(C(=O)N/C(=C/c2cccnc2)C(=O)N2CCN(C)CC2)cc1OC,n,n,n,n,x
CC(Sc1nnc(-c2cccs2)n1N)C(=O)NCC1CCCO1 (configuration not stated),n,n,n,n,x
O=C(Nc1ccccc1)/C(=C/c1ccc(O)cc1)NC(=O)c1ccco1,n,n,n,n,x
C=CCNC(=O)c1c2c(nc3ccccc13)-c1ccccc1CC2,n,7.0,n,n,n
SMILES,NTR1 ag,MIN6 prolif-1,GRK2 inh,Platelet DG rel,MIN6 prolif-2
Cc1ccc(Oc2ccc(OCC(=O)NC(C)C(=O)O)cc2)cc1 (configuration not stated),n,n,n,n,x
CC(C)c1ccc(NC(=O)CCNS(=O)(=O)c2cccc3nsnc23)cc1,n,4.6,n,n,n
Cc1ccc(OCCN2C(=O)NC3(CCc4ccccc4C3)C2=O)cc1 (configuration not stated),n,7.2,n,n,n
COc1ccc(Cl)cc1C(=O)OCC(=O)NCCNC(=O)COC(=O)c1cc(Cl)ccc1OC,n,9.7,n,n,n
CC(C)(C)C1CCc2c(sc(NC(=O)C3CC=CCC3C(=O)O)c2C#N)C1 (configuration not stated),n,n,n,n,x
COC(=O)c1nn(-c2ccccc2)c(Sc2ccc(OC)cc2)c1/C=N/O,n,6.5,n,u,n
O=C(NC1CC1)C(=O)c1c[nH]c2ccccc12,n,n,n,n,x
Nc1nc(Nc2ccc(Cl)cc2)nc(NCCO)c1[N+](=O)[O-],n,14.8,n,n,n
CN(CC(=O)Nc1ccccc1Cl)C(=O)COC(=O)CSc1ccc(Cl)cc1,n,n,n,x,x
CC1(C)Cc2cccc(OCC(=O)Nc3ccccc3F)c2O1,n,15,n,n,n
Cc1cccc(COC(=O)C(Cc2ccccc2)NC(N)=O)c1 (configuration not stated),n,n,n,n,x
O=C(CN1C(=O)NC2NC(=O)NC21)N/N=C/c1ccccc1F (configuration not stated),n,n,n,n,x
COCCNC(=O)C(c1ccc(Cl)cc1)N(C(=O)Cn1nnc2ccccc21)c1cccnc1 (configuration not stated),n,n,n,n,x
O=C(NCCN1CCOCC1)c1cc2ccccc2[nH]1,n,8.2,n,n,n
CCc1ccc(NC(=O)c2noc3c2CCc2ccccc2-3)cc1,n,7.2,n,n,n
